Experimental data reported in PubChem BioAssay AID2546 (National Center for Advancing Translational Sciences (NCATS), 2010).
Hit rate of the full screen: of about 310,000 compounds, about 11,000 (3.5%) were called active. Another 8% or so got no clear call; they are omitted. This excerpt belongs to a sample that is enriched for actives. Values without a mark were called inactive. Calls come from the whole dose curve; as a rule, active = well fitted inhibition curve with a large enough effect; inconclusive = small, poorly fitted or top-dose-only effect, or effect the other way; inactive = flat fitted curve, though single readings scatter.

Assay: VP16 counterscreen qHTS for inhibitors of ROR gamma transcriptional activity;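 note: Gal4-VP16 expression switched on by copper sulfate through the metallothionein promoter; nearly all actives have a fitted effect of over 50% in size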
Conditions: Drosophila S2 Gal4-VP16 UAS-luciferase, luminescence, 20 h; series mostly up to 53.6 µM; activity, negative = inhibition: at the top concentration
% is set by controls: 0 for no effect and ±100 for the full control effect; potency is the fitted concentration of half-maximal effect.

Compound	activity, negative = inhibition [%]	Potency
COc1ccc(CCc2nc(-c3cccs3)no2)cc1	6.91	–
COc1ccc(N(C(=O)c2snc(C(N)=O)c2N)C(C(=O)NC2CCCC2)c2ccco2)cc1OC (configuration not stated)	18.6	–
Cc1ccc(S(=O)(=O)NNC(=O)/C=C/c2cccc(F)c2)cc1	-0.326	–
COc1cc(C(=O)NCC2(c3ccccc3)CCCC2)ccc1OC(C)C	4.67	–
Fc1ccccc1CNC(=S)Nc1ccc(Cl)cc1	–	7.08 µM (active)
C[C@]12CC[C@@H]3c4ccc(O)cc4C[C@@H](CCCCCCCCCS(=O)CCCC(F)(F)C(F)(F)F)C3[C@@H]1CC[C@@H]2O (some centres not stated)	-13.6	–
CCc1ccc(-c2cc3c(=O)n(CC(=O)NCCCN4CCN(Cc5ccccc5)CC4)nc(C)n3n2)cc1	-6.24	–
COc1ccccc1NC(=O)/C=C/C(=O)O	0.849	–
COCCc1nn2c(=O)cc(COC(=O)c3cc(OC)c(OC)c(OC)c3)nc2s1	1.47	–
CSc1nc2ccc(S(=O)(=O)N3CCc4ccccc43)cc2s1	-40.6	–
CCOc1ccc(CC(=O)NC2CCN(Cc3ccccc3)CC2)cc1	-3.19	–
O=C1c2cccc3c([N+](=O)[O-])ccc(c23)C(=O)N1CC1CCCO1 (configuration not stated)	–	5.62 µM (active)
CCCn1c(CCNc2nc(-c3ccc(OC)cc3)cs2)nc2ccccc21	-4.87	–
O=C(CNC(=O)C1COc2ccccc2O1)N/N=C/c1cc(Br)c(O)c(Br)c1 (configuration not stated)	-0.0094	–
COCc1ccc(C(=O)NC2CC(C)(C)Cc3c2cnn3-c2ccc(C)cc2)o1 (configuration not stated)	-21.6	–
O=C(Nc1cccc(C(F)(F)F)c1)c1cc(Br)cc(Br)c1O	–	4.47 µM (active)
CCOC(=O)C1CN(S(=O)(=O)c2ccc(OC)cc2)c2cc(Cl)ccc2O1 (configuration not stated)	-20.3	–
Cc1ccc2nc(N3C(=O)C(O)=C(C(=O)c4ccco4)C3c3cccc(O)c3)sc2c1 (configuration not stated)	-7.39	–
CC(Oc1cccc(Cl)c1)C(=O)NC1CC(C)(C)NC(C)(C)C1 (configuration not stated)	-0.763	–
CC(=O)c1ccc(Oc2cc(C)nc(-n3nc(C)cc3C)n2)cc1	–	6.31 µM (active)
CCC1C/C(=C/c2cccs2)C(=O)/C(=C/c2cccs2)C1 (configuration not stated)	-6.69	–
O=C(CCCc1ccccc1)NCc1ccccc1	-5.36	–
CCOC(=O)N1CCN(C(=O)c2ccc3c(=O)n(CCc4ccc(OC)c(OC)c4)c(=O)[nH]c3c2)CC1	-1.34	–
O=C1/C(=C\c2ccsc2)NC(=S)N1c1ccccc1	–	22.4 µM (active)
CN1CN(C)c2ccc([N+](=O)[O-])c3cccc1c23	-1.56	–
Cc1ccnc(NS(=O)(=O)c2ccc(NC(=O)c3oc4ccc(F)cc4c3C)cc2)n1	-12.4	–

Compound	activity, negative = inhibition [%]	Potency
Cc1csc(NC(=S)Nc2cccc(Cl)c2)n1	–	1 µM (active)
CCCCCCC(O)(CCN1CCCCC1)c1ccccc1 (configuration not stated)	-16.4	–
COC(=O)c1cc(NS(=O)(=O)c2ccc3c(c2)c(=O)n(C)c(=O)n3C)cc(C(=O)OC)c1	-8.45	–
CCOc1ccc(CN2CCN(Cc3ccc4cc(F)ccc4n3)CC2CCO)cc1 (configuration not stated)	-6.33	–
C#CCN(N(C)c1ncc(C(F)(F)F)cc1Cl)S(=O)(=O)c1ccc2ccccc2c1	5.11	–
Cc1cccn2c(=O)c(/C=C(\C#N)C(N)=O)c(N3CCCCCC3)nc12	10.7	–
COc1cccc(/C=C2\C=C(c3ccc(C)cc3)OC2=O)c1OC(C)=O	-6.1	–
Cc1ccccc1N/C(SCc1ccc(Cl)cc1)=C(/C#N)C(N)=O	-0.144	–
CCCc1nn2c(=O)cc(CSCC(=O)Nc3cccc(C)c3)nc2s1	0.474	–
CC(C)[C@H](NC(=O)N1CCn2c1nc1ccccc12)C(=O)NCc1ccc2c(c1)OCO2	2.6	–
COC(=O)c1cccnc1NC(=S)NC(C)C	–	4.47 µM (active)
Cc1ccc(C(=O)c2coc3ccc(O)c(CN(C)C)c23)cc1	-13.4	–
CCC1Oc2ccccc2N(CC(=O)NCCCN2CCN(CC)CC2)C1=O (configuration not stated)	6.78	–
O=C(C1CCCN(S(=O)(=O)c2ccccc2)C1)N1CCN(c2ccc(F)cc2)CC1 (configuration not stated)	-1.43	–
O=C(Nc1nnc(C2CC2)s1)c1ccccn1	–	4.47 µM (active)
CCc1ccc(-c2nnn(Cc3nc4ccccc4s3)n2)cc1	–	10 µM (active)
CCOC(=O)N1CCN(S(=O)(=O)c2ccc(Br)cc2)CC1	2.58	–
CCOC(=O)[C@@H]1[C@H]2COc3ccc(Br)cc3[C@H]2N2C(=O)N(c3ccc(Cl)cc3)C(=O)[C@@]12C	-0.565	–
CC1=C(C(N)=O)C(c2ccc(Br)cc2)n2ncnc2N1 (configuration not stated)	12.9	–
Brc1ccccc1C1N=C(c2ccccc2)NO1 (configuration not stated)	-7.34	–
O=C(Nc1ccn(Cc2ccccc2)n1)c1cccc(F)c1	-24.1	–
Cc1ccc(OS(=O)Nc2cccc3nccnc23)cc1 (configuration not stated)	–	3.16 µM (active)
C=CCn1c(SCC(=O)NC23CC4CC(CC(C4)C2)C3)nc(O)cc1=O	-4.61	–
CCN(CC)CCCNC(=O)COc1ccc2oc3c(c2c1)CCCC3	3.68	–
CCOc1ccccc1OCCCNCc1ccccc1	-14.8	–
Cc1c(C)c2ccc(OCC(=O)N3CCC(C(=O)O)CC3)c(C)c2oc1=O	-14.8	–
